Experimental findings from PubChem BioAssay AID720524 (National Center for Advancing Translational Sciences (NCATS), 2013) are described below.

Out of some 1,400 compounds screened, about 1,000 (71%) were called active. Not shown: some 12% with an inconclusive outcome. Calls follow the shape of the dose curve; as a rule, active = well fitted inhibition curve with a large enough effect; inconclusive = small, poorly fitted or top-dose-only effect; inactive = no such curve, though single readings can be large or run the other way. The set was probably picked from earlier hits. The list is a sample of the results.
Potency is read from the fitted curve at half-maximal effect.

A short description of the experiment: Nrf2 qHTS screen for inhibitors: Nrf2 A549 ARE-Fluc Confirmation Assay for Hit Validation. Also: nearly all actives have a fitted effect of over 65% in size. As to conditions: A549 ARE-firefly luciferase reporter, luminescence. From the text:
Nrf2 is a transcription factor that maintains cellular redox homoestasis and protects cells from xenobiotics. Nrf2 binds to the antioxidant response element (ARE) to induce gene expression of a broad spectrum of genes that encode for antioxidants. […] Finding a small molecule that act as an inhibitor of Nrf2 function would represent a novel therapeutic target that could lead to improvement in survival of patients undergoing chemo- and/or radio- therapy.
In collaboration with the Biswal laboratory, a cell based, luminescence assay (BugLite) was developed to detect the Nrf2 activity using the A549 ARE_Fluc cells (AID 493153). This assay was coupled with a fluorescence based (CellTiter Fluor) cytotoxicity assay to identify and exclude toxic compounds. This coupled assay was used to evaluate selected compounds for hit validation. The data herein is the result of the BugLite assay where decrease in luminescence signal = inhibition of Nrf2 activation. Inhibition is the desired outcome for this assay.
NIH Chemical Genomics Center [NCGC]
NIH Molecular Libraries Probe Centers Network [MLPCN]
Assay Submitter (PI): Shyam Biswal, Johns Hopkins University
[1] Shibata T., et al., Genetic alteration of Keap1 confers constitutive Nrf2 activation and resistance to chemotherapy in gallbladder cancer. Gastroenterology, 2008.
[2] Sjoblom T., et al., The consensus coding sequences of human breast and colorectal cancers. Science, 2006.
Five uL of cell suspension was dispensed into 1536-well white TC-treated plate using the Kalypsys dispenser to achieve a density of 5000 cells/well in all columns except column 1. The plates were incubated at 37deg C at 5% CO2 for 2 hours before 23 nL of compounds were added with the Kalypsys pin tool equipped with a 1,536-pin array. The control compounds Budesonide and Staurosporine were added at a concentration of 2mM. Budesonide was also added as a 1:10 titration, starting at 200uM, to achieve the dose-response control signal. The plates were incubated for 18-24 hour at 37deg C, 5% CO2 followed by a 5ul addition of 5% FBS OPTI-MEM growing media in column 1 as negative control. One microliter of 5x CellTiter Fluor (Promega) was added to each well and the assay plates were incubated at 37deg C, 5% CO2 for 30 minutes. The fluorescence signal was read using the PerkinElmer ViewLux plate reader (Ex = 405 nm /Em = 525 nm) for a 3 second exposure. After the signal was taken, 3 uL of 3x BugLite was dispensed into all wells. The plates were then incubated at room temperature for 15 minutes. A second ViewLux read (40 sec exposure) was performed to detect the luminescence signal. Cytotoxicity was assessed through the first fluorescent read while biochemical activity against Nrf2 was measured in the luminescent read. The data was normalized to the positive and negative controls.
Turning to `CC[C@H]1CN2CCc3cc(OC)c(OC)cc3[C@@H]2C[C@@H]1C[C@H]1NCCc2cc(OC)c(OC)cc21`, the Potency was 146 nM (active). With `c1ccc2c(c1)[I+]c1ccccc1-2`, the Potency is 206 nM (active). Take `COC1C(O)C(C)OC(OC2CCC3(C=O)C(CCC4C3CCC3(C)C(C5=CC(=O)OC5)CCC43O)C2)C1O` (stereo not given): the Potency is 11.6 nM (active). As to `C[C@]12CC[C@H](O)C[C@H]1CC[C@@H]1C2CC[C@]2(C)[C@@H](C3=CC(=O)OC3)[C@@H](O)C[C@]12O` (stereo not given in full), the Potency was 1640 nM (active). For the molecule `CCC(C)(O)C(=O)OC1C(=O)OC2CC3C(C)=CC(=O)C(O)C3(C)C3C4(O)OCC23C1C(C)C4O` (stereo not given), the Potency is 580 nM (active).
